Test results reported in PubChem BioAssay (NCATS).
Results filed as inconclusive are left out. Calls of active or inactive are those of the source. Calls come from the whole dose curve; as a rule, active = well fitted inhibition curve with a large enough effect; inconclusive = small, poorly fitted or top-dose-only effect; inactive = flat fitted curve, though single readings scatter.

Tests used:
[1] = qHTS profiling for inhibitors of Plasmodium falciparum proliferation (AID 504749); note: nearly all actives have a fitted effect of over 60% in size;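 for activity, negative = inhibition: 0% = DMSO vehicle and full inhibition = artemisinin control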; conditions: P. falciparum in erythrocytes, SYBR Green DNA, 72 h
In short: (§1)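 SYBR Green fluorescence of parasite DNA, read after lysis and overnight dark incubation, measured growth over 72 h in erythrocyte culture at 0.3% parasitemia and 2.5% hematocrit. Data normalised to DMSO and 0.29 uM artemisinin, with plate-drift correction.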

3D7 = assay: as above; conditions: P. falciparum in erythrocytes, SYBR Green DNA, 72 h; series mostly up to 28.7 µM
In short: as §1

7G8 = assay: as above; conditions: P. falciparum in erythrocytes, SYBR Green DNA, 72 h; series mostly up to 28.7 µM
In short: as §1

AA1029 = assay: as above; conditions: P. falciparum in erythrocytes, SYBR Green DNA, 72 h; series mostly up to 28.7 µM
In short: as §1

AS120 = assay: as above; conditions: P. falciparum in erythrocytes, SYBR Green DNA, 72 h; series mostly up to 28.7 µM
In short: as §1

ATS95 = assay: as above; conditions: P. falciparum in erythrocytes, SYBR Green DNA, 72 h; series mostly up to 28.7 µM
In short: as §1

CP211 = assay: as above; conditions: P. falciparum in erythrocytes, SYBR Green DNA, 72 h; series mostly up to 28.7 µM
In short: as §1

CP217 = assay: as above; conditions: P. falciparum in erythrocytes, SYBR Green DNA, 72 h; series mostly up to 28.7 µM
In short: as §1

CP237 = assay: as above; conditions: P. falciparum in erythrocytes, SYBR Green DNA, 72 h; series mostly up to 28.7 µM
In short: as §1

ATS189 = assay: as above; conditions: P. falciparum in erythrocytes, SYBR Green DNA, 72 h; series mostly up to 28.7 µM
In short: as §1

C2A = assay: as above; conditions: P. falciparum in erythrocytes, SYBR Green DNA, 72 h; series mostly up to 28.7 µM
In short: as §1

CP185 = assay: as above; conditions: P. falciparum in erythrocytes, SYBR Green DNA, 72 h; series mostly up to 28.7 µM
In short: as §1

CP191 = assay: as above; conditions: P. falciparum in erythrocytes, SYBR Green DNA, 72 h; series mostly up to 28.7 µM
In short: as §1

CP192 = assay: as above; conditions: P. falciparum in erythrocytes, SYBR Green DNA, 72 h; series mostly up to 28.7 µM
In short: as §1

CP194 = assay: as above; conditions: P. falciparum in erythrocytes, SYBR Green DNA, 72 h; series mostly up to 28.7 µM
In short: as §1

CP201 = assay: as above; conditions: P. falciparum in erythrocytes, SYBR Green DNA, 72 h; series mostly up to 28.7 µM
In short: as §1

CP203 = assay: as above; conditions: P. falciparum in erythrocytes, SYBR Green DNA, 72 h; series mostly up to 28.7 µM
In short: as §1

CP215 = assay: as above; conditions: P. falciparum in erythrocytes, SYBR Green DNA, 72 h; series mostly up to 28.7 µM
In short: as §1

CP238 = assay: as above; conditions: P. falciparum in erythrocytes, SYBR Green DNA, 72 h; series mostly up to 28.7 µM
In short: as §1

CP247 = assay: as above; conditions: P. falciparum in erythrocytes, SYBR Green DNA, 72 h; series mostly up to 28.7 µM
In short: as §1

[2] = at 28.7 µM (top of the series), parasite line B
Potency is the fitted concentration of half-maximal effect.

CCCCc1nc(Cl)c(CO)n1Cc1ccc(-c2ccccc2-c2nn[nH]n2)cc1
active: Potency ([1]; parasite line B) 12.6 µM | Potency (3D7) 5.62 µM | Potency (7G8) 6.31 µM | Potency (AA1029) 10 µM | Potency (AS120) 8.91 µM | Potency (ATS95) 12.6 µM | Potency (CP211) 6.75 µM | Potency (CP217) 12.6 µM
inactive: Potency (CP237)

C[C@@H]1C(=O)NC2=Nc3cccc(Cl)c3CN21
inactive: activity, negative = inhibition [1, 2] -2.54% | Potency (3D7) | Potency (7G8) | Potency (AA1029) | Potency (AS120) | Potency (ATS189) | Potency (ATS95) | Potency (C2A) | Potency (CP185) | Potency (CP191) | Potency (CP192) | Potency (CP194) | Potency (CP201) | Potency (CP203) | Potency (CP211) | Potency (CP215) | Potency (CP217) | Potency (CP237) | Potency (CP238) | Potency (CP247)

CC/C(=C(/CC)c1ccc(O)cc1)c1ccc(O)cc1
inactive: activity, negative = inhibition [1, 2] -19.4% | Potency (3D7) | Potency (AA1029) | Potency (AS120) | Potency (ATS95) | Potency (C2A) | Potency (CP185) | Potency (CP192) | Potency (CP194) | Potency (CP201) | Potency (CP203) | Potency (CP211) | Potency (CP215) | Potency (CP217) | Potency (CP237) | Potency (CP238) | Potency (CP247)

CCOC(=O)/C=C(C)/C=C/C=C(C)/C=C/c1c(C)cc(OC)c(C)c1C
active: Potency (7G8) 12.6 µM
inactive: Potency (CP192) | Potency (CP194) | Potency (CP201) | Potency (CP203) | Potency (CP211) | Potency (CP215) | Potency (CP237)

Oc1c(I)cc(I)c2cccnc12
inactive: Potency (C2A)

O=C(CCCN1CCC(O)(c2ccc(Br)cc2)CC1)c1ccc(F)cc1
active: Potency (3D7) 5.62 µM | Potency (7G8) 2.82 µM | Potency (ATS95) 3.16 µM
inactive: Potency (CP201) | Potency (CP211)

CCCCC(CC)CN=C(N)NC(N)=NCCCCCCN=C(N)NC(N)=NCC(CC)CCCC (stereo not drawn)
active: Potency ([1]; parasite line A) 1 µM | Potency (3D7) 1.58 µM | Potency (7G8) 0.316 µM | Potency (AA1029) 1.41 µM | Potency (AS120) 0.891 µM | Potency (ATS189) 3.16 µM | Potency (ATS95) 1.41 µM | Potency (C2A) 2.24 µM | Potency (CP185) 1.41 µM | Potency (CP191) 1 µM | Potency (CP192) 3.79 µM | Potency (CP194) 1.51 µM | Potency (CP201) 1.69 µM | Potency (CP211) 1.51 µM | Potency (CP215) 1.69 µM | Potency (CP217) 3.16 µM | Potency (CP237) 1.26 µM | Potency (CP238) 1 µM | Potency (CP247) 1.12 µM

CO/N=C1\CN(c2nc3c(cc2F)c(=O)c(C(=O)O)cn3C2CC2)CC1CN (stereo not drawn)
active: Potency (3D7) 10 µM | Potency (7G8) 7.94 µM | Potency (AA1029) 7.94 µM | Potency (CP191) 8.91 µM

CCCCCCCCCCCCCCNCCO
inactive: Potency (ATS95) | Potency (CP192) | Potency (CP194) | Potency (CP201) | Potency (CP203) | Potency (CP211) | Potency (CP217)
active: Potency ([1]; parasite line A) 10 µM | Potency (7G8) 10 µM | Potency (AS120) 12.6 µM | Potency (CP237) 4.47 µM | Potency (CP247) 10 µM

CC(=O)OCC(=O)[C@@]1(OC(C)=O)[C@@H](C)C[C@H]2[C@@H]3C[C@H](F)C4=CC(=O)C=C[C@]4(C)[C@@]3(F)[C@@H](O)C[C@@]21C
active: Potency (7G8) 8.91 µM
inactive: activity, negative = inhibition ([1]; at 28.7 µM (top of the series), parasite line A) -18.2% | Potency (3D7) | Potency (AA1029) | Potency (AS120) | Potency (ATS189) | Potency (C2A) | Potency (CP185) | Potency (CP191) | Potency (CP192) | Potency (CP194) | Potency (CP201) | Potency (CP203) | Potency (CP211) | Potency (CP217) | Potency (CP238) | Potency (CP247)

CC(C)COC(=O)c1ccc(N)cc1
inactive: activity, negative = inhibition [1, 2] -17.5% | Potency (3D7) | Potency (7G8) | Potency (AA1029) | Potency (AS120) | Potency (ATS189) | Potency (ATS95) | Potency (C2A) | Potency (CP185) | Potency (CP191) | Potency (CP192) | Potency (CP194) | Potency (CP211) | Potency (CP215) | Potency (CP217) | Potency (CP237) | Potency (CP238) | Potency (CP247)

O=C(Nc1ccc(Oc2ccc(Cl)cc2)c(Cl)c1)c1cc(I)cc(I)c1O
inactive: Potency (3D7) | Potency (AA1029) | Potency (ATS189) | Potency (ATS95) | Potency (C2A) | Potency (CP185) | Potency (CP192) | Potency (CP194) | Potency (CP201) | Potency (CP203) | Potency (CP211) | Potency (CP238)
active: Potency (CP217) 0.158 µM

NC(CS)C(=O)O (stereo not drawn)
active: Potency (7G8) 1.78 µM | Potency (AA1029) 15.8 µM | Potency (ATS95) 12.6 µM | Potency (CP191) 10 µM
inactive: Potency (CP185) | Potency (CP192) | Potency (CP201) | Potency (CP211)

CCOc1ccc(Cc2nccc3cc(OCC)c(OCC)cc23)cc1OCC
inactive: activity, negative = inhibition ([1]; at 12.8 µM (top of the series), parasite line B) -21.6% | Potency (7G8) | Potency (AA1029) | Potency (AS120) | Potency (ATS189) | Potency (ATS95) | Potency (C2A) | Potency (CP185) | Potency (CP192) | Potency (CP203) | Potency (CP238) | Potency (CP247)
